Results taken from PubChem BioAssay (NCI).
About 79,000 compounds went through this panel and 15% of them were active in at least one assay; those are over-represented in the sample as a whole. Values without a mark were called inactive. Calls of active or inactive are those of the source. Rule as the data show it: active = growth inhibition above about 70%; inactive = the rest.

Experiments:
[1] = NCI Yeast Anticancer Drug Screen. Data for the rad50 strain (AID 155);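 also: 0% = growth of vehicle-only cultures of the same strain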; settings: S. cerevisiae rad50 strain growth inhibition, hits give high values
Procedure, shortened: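 DNA repair mutant yeast, compound exposure, growth read-out; inhibition is taken relative to vehicle.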

[2] = NCI Yeast Anticancer Drug Screen. Data for the mec2-1 strain (AID 157); settings: S. cerevisiae mec2-1 strain, hits give high values
Procedure, shortened: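 Cells of the genetically defined mec2-1 yeast strain are incubated with test compound. Inhibition of growth is calculated against vehicle-treated controls.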

[3] = NCI Yeast Anticancer Drug Screen. Data for the sgs1 mgt1 strain (AID 161);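 also: 0% = growth of cultures given vehicle only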; settings: S. cerevisiae sgs1 mgt1 strain, hits give high values
Procedure, shortened: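 Mutant yeast exposed to compound; growth scored against vehicle-only wells.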

[4] = NCI Yeast Anticancer Drug Screen. Data for the cln2 rad14 strain (AID 165);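 also: 0% = growth equal to vehicle treated cultures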; settings: S. cerevisiae cln2 rad14 strain, hits give high values
Procedure, shortened: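 The screen exposed genetically defined yeast (cln2 rad14) to test compounds and scored growth inhibition relative to vehicle-treated controls.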

[5] = NCI Yeast Anticancer Drug Screen. Data for the bub3 strain (AID 167); settings: S. cerevisiae bub3 mutant strain, hits give high values
Procedure, shortened: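 In this screen, a yeast mutant lacking normal mitotic checkpoint function is challenged with compound. Relative growth versus vehicle gives the inhibition value.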

[6] = NCI Yeast Anticancer Drug Screen. Data for the mlh1 rad18 strain (AID 175); settings: S. cerevisiae mlh1 rad18 strain growth inhibition, hits give high values
Procedure, shortened: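 Compound-treated yeast growth, normalised to vehicle controls. Strain bears defined DNA repair mutations.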

[7] = at 5.0 µM (retest, dose inferred, filed as 0.5)
[8] = at 50.0 µM (retest, dose inferred, filed as 5.0)

| SMILES | growth inhibition [1, 7] | growth inhibition [1, 8] | growth inhibition ([1]; at 50.0 µM) | growth inhibition [2, 7] | growth inhibition [2, 8] | growth inhibition ([2]; at 50.0 µM) | growth inhibition [3, 7] | growth inhibition [3, 8] | growth inhibition ([3]; at 50.0 µM) | growth inhibition [4, 7] | growth inhibition [4, 8] | growth inhibition ([4]; at 50.0 µM) | growth inhibition [5, 7] | growth inhibition [5, 8] | growth inhibition ([5]; at 50.0 µM) | growth inhibition [6, 7] | growth inhibition [6, 8] | growth inhibition ([6]; at 50.0 µM) |
| --- | --- | --- | --- | --- | --- | --- | --- | --- | --- | --- | --- | --- | --- | --- | --- | --- | --- | --- |
| CCCc1cc(=O)oc2c3c(c4c(c12)OC(C)(C)CC4)O[C@H](C)[C@H](C)C3=O | -7% | 99% (active) | 88.5% (active) | -18% | 99% (active) | 91.6% (active) | -12% | 99% (active) | 88.2% (active) | -6% | 98% (active) | 90.3% (active) | -18% | 99% (active) | 91.1% (active) | -5% | 99% (active) | 84.7% (active) |
| COc1c(C(=O)/C(=N/Nc2ccccc2)C(C)=O)c(O)c(OC)c2occc12 | -2% | 94% (active) | 45.7% | -18% | 87% (active) | 52.5% | -39% | 82% (active) | 73.2% (active) | -19% | 91% (active) | 33% | -32% | 92% (active) | 47.8% | 2% | 90% (active) | 68.8% |
| Cn1c(=S)c2[nH]c(SCCN3CCOCC3)nc2n(C)c1=O | 18% | 81% (active) | 98.5% (active) | 20% | 70% (active) | 99.5% (active) | 31% | 72% (active) | 99.4% (active) | 3% | 59% | 61% | 30% | 83% (active) | 99% (active) | 15% | 90% (active) | 98.7% (active) |
| CN(C)C=Nc1ccc2nonc2c1 | 15% | 24% | 10.2% | -15% | -7% | -3.55% | 12% | 16% | 3.4% | 19% | 23% | 7.8% | 15% | 13% | 4.1% | 8% | 10% | 0.9% |
| CCc1nc2c(O)ccc(O)c2nc1C | -137% | 33% | 72.3% (active) | -43% | -11% | 62.9% | -50% | 37% | 65% | -55% | -10% | 59.4% | -63% | 17% | 84.2% (active) | -107% | 2% | 90.3% (active) |
| CCN(CC)CCCOC(=O)C(c1ccccc1)C1CCCCC1 (configuration not stated) | 4% | 63% | 88.5% (active) | 11% | 71% (active) | 67.5% | 22% | 94% (active) | 90.7% (active) | 13% | 41% | 88.5% (active) | 16% | 83% (active) | 94.1% (active) | 41% | 97% (active) | 98% (active) |
| CC(C)C(O)(C(=O)OCN1C(=O)C2C3C=CC(C2C1=O)C1C2C(=O)N(COC(=O)C(O)(C(C)C)C(C)O)C(=O)C2C31)C(C)O (configuration not stated) | 0% | -7% | 28.5% | -2% | 11% | 52% | -7% | 17% | 37.9% | 0% | -2% | 18.1% | 5% | 9% | -2% | -3% | 2% | 30.6% |
| Nc1ccccc1C(=O)NCCc1c[nH]c2ccccc12 | 1% | 34% | 6.35% | -3% | 6% | 11.8% | 4% | 40% | 33.8% | -5% | 27% | 66.6% | -7% | 18% | 48.5% | 3% | 38% | 7% |
| CCOC(=O)C(C#N)c1cc(O)c(C(C#N)C(=O)OCC)cc1O (configuration not stated) | -2% | -2% | -5.45% | -3% | -4% | 6.85% | -4% | -6% | -1.65% | 0% | -10% | 55.5% | -1% | -5% | 13.4% | -2% | -5% | -6.9% |
| O=C1C=CC(=O)N1c1ccc2c(c1)Cc1cc(Cl)ccc1-2 | -48% | 92% (active) | 13.6% | 8% | 96% (active) | 78.3% (active) | -5% | 93% (active) | 79.2% (active) | -3% | 27% | -72% | 11% | 82% (active) | 72.3% (active) | 26% | 97% (active) | 68.9% |
| OCCc1c2ccccc2cc2ccccc12 | -135% | -50% | 41.5% | -44% | -41% | 10.6% | -61% | -36% | 11.7% | -52% | -48% | 11.8% | -60% | -43% | 3.35% | -127% | -74% | 59.8% |
| O=S(=O)(SCc1ccccc1)C(c1ccccc1)c1ccccc1 | 10% | 6% | 89.7% (active) | 13% | 6% | 98.6% (active) | 13% | 31% | 98% (active) | 5% | -17% | 95.5% (active) | 13% | 39% | 99.1% (active) | 20% | 18% | 98% (active) |
| COc1ccc(N=Cc2ccccc2O)cc1 | -9% | -57% | 8.1% | 0% | -33% | -8% | -8% | -36% | 2.65% | -4% | -24% | 40.9% | -27% | -118% | -5.25% | -7% | -45% | -26.1% |
| CC1CCCCC12C(C#N)(C#N)C2(C#N)C#N (configuration not stated) | 22% | 90% (active) | 99.2% (active) | 30% | 97% (active) | 99.3% (active) | 33% | 97% (active) | 99.5% (active) | 8% | 89% (active) | 99.2% (active) | 43% | 97% (active) | 99.4% (active) | 41% | 98% (active) | 99.3% (active) |
| COc1ccc(C2=NN(c3ccccc3)C[N+](c3ccc(C)cc3)=N2)cc1 | 6% | 98% (active) | 97.5% (active) | -14% | 99% (active) | 98.2% (active) | -3% | 98% (active) | 98.5% (active) | 12% | 98% (active) | 97.9% (active) | -1% | 99% (active) | 98.2% (active) | 13% | 98% (active) | 97.8% (active) |
| COc1ccc(C=Nc2ccccc2O)cc1 | 26% | 44% | 59.1% | 15% | 22% | 32.2% | 11% | 15% | 39.5% | -2% | 13% | -15.9% | 81% (active) | 74% (active) | 76.6% (active) | 38% | 54% | 67.4% |
| Cc1cccc(NC(=S)N/N=C(/c2ccccc2)c2ccccn2)c1 | -3% | 94% (active) | 56% | -1% | 94% (active) | 66.5% | -35% | 93% (active) | 73.2% (active) | -15% | 92% (active) | 74.7% (active) | -38% | 93% (active) | 77.4% (active) | -8% | 93% (active) | 76.8% (active) |
| CC(C)NC(=O)OCCS(=O)c1c(Cl)c(Cl)nn1C (configuration not stated) | -15% | 62% | 98.8% (active) | 11% | 37% | 99.2% (active) | -5% | 53% | 42.4% | 1% | 20% | 97.7% (active) | -4% | 75% (active) | 97% (active) | -7% | 56% | 99% (active) |
| O=C(Nc1ccc(Cl)c(Cl)c1)Nc1cc(Cl)ccc1Oc1ccc(Cl)cc1S(=O)(=O)O | 52% | 97% (active) | 90.5% (active) | 32% | 99% (active) | 93.5% (active) | 55% | 99% (active) | 93.6% (active) | 35% | 99% (active) | 92.2% (active) | 43% | 99% (active) | 92.5% (active) | 61% | 98% (active) | 91% (active) |
